# High-throughput results as filed in PubChem BioAssay.
# An excerpt weighted towards active compounds, which were near 12% of everything screened.
# Sfp PPTase inh: qHTS Assay for Inhibitors of Bacillus subtilis Sfp phosphopantetheinyl transferase (PPTase); 4'-phosphopantetheinyl transferase ffp (Bacillus subtilis), Q9F4F7; Biochemical Sfp PPTase activity, qHTS; Potency, µM, inactives show largest response in the series, negative = inhibition, hits mostly inhibitors; 3.5% of 310,000 active; AID 1490, 2009;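 further: the enzyme is Sfp with the accession as filed and its product quenches rhodamine fluorescence; 0% = enzyme reaction without inhibitor and -100% = no enzyme wells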
#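 Sfp 15 nM + cpd, 15 min RT; start w/ rhodamine-CoA 5 uM, BHQ-2-YbbR 12.5 uM (final); 50 mM Hepes pH 7.6, 10 mM MgCl2, 0.01% NP-40, 0.01% BSA; read 525/598 nm at 0 and 30 min.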
# HP1b binding inh: HTS for Inhibitors of HP1-beta Chromodomain Interactions with Methylated Histone Tails; Potency, µM (doses to about 114 µM), without a hit: at the highest dose activity change, negative = inhibition, most hits filed as inhibitors; AID 540317, 2011; AlphaScreen HP1-beta / biotin-H3K9me3 peptide binding; 0.56% of 390,000 active; Chromobox protein homolog 1 (Homo sapiens), P83916; further: nearly all actives have a fitted effect of over 70% in size
# Target sequence (P83916 whole entry, looked up): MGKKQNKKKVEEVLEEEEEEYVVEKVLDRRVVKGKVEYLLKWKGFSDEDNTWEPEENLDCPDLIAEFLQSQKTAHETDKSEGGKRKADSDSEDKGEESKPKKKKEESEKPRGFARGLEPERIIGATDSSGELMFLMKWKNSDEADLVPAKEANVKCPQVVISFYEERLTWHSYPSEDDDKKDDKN
#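 HP1-beta protein (50 nM final) preincubated 30 min at room temperature with biotinylated H3(1-18)K9me3 peptide (50 nM) in PBS pH 7.4, 0.01% Tween-20, then compound added for 30 min. AlphaScreen streptavidin donor/nickel chelate acceptor beads (10 ug/mL final), 30 min dark, luminescence read.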
# BAZ2B block: qHTS Assay for Inhibitors of BAZ2B; AlphaScreen BAZ2B-H3K14Ac peptide displacement; 4.4% of 360,000 active; AID 504333, 2011; Potency, µM (doses to about 114 µM), inactives show at the highest dose activity change, negative = inhibition, hits mostly inhibitors; Bromodomain adjacent to zinc finger domain protein 2B (Homo sapiens), Q9UIF8; further: on the % scale 0 is the no-effect control and ±100 the full control effect; nearly all actives have a fitted effect of over 60% in size
#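 BAZ2B 50 nM plus b-H3(5-23)K14Ac 50 nM, PBS pH 7.4/0.01% Tween-20, 30 min RT; compound added (max 110 uM), 30 min RT; streptavidin donor/Ni-chelate acceptor beads 10 ug/mL final, 20 min dark; AlphaScreen read.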
# PLK1 PBD inh: qHTS for Inhibitors of PLK1-PDB (polo-like kinase 1 - polo-box domain): Primary Screen. Serine/threonine-protein kinase PLK1 (Homo sapiens), P53350. Plk1 PBD binding of FITC phosphopeptide, fluorescence polarization. Potency, µM, for the others: max response, negative = inhibition, hits mostly inhibitors. 2.8% of 360,000 active. AID 720504, 2013; further: series mostly up to about 57 µM; on the % scale 0 is the no-effect control and ±100 the full control effect; nearly all actives have a fitted effect of over 65% in size
# G9a block: qHTS Assay for Inhibitors of Histone Lysine Methyltransferase G9a; Potency, µM (titrated, usually from 102 µM), for the others: at the highest dose activity, negative = inhibition, usual class: inhibitors; Histone-lysine N-methyltransferase EHMT2 (Homo sapiens), Q96KQ7; AID 504332, 2011; 8.8% of 350,000 active; G9a H3K9 monomethylation, AlphaScreen, 2 h; further: on the % scale 0 is the no-effect control and ±100 the full control effect; nearly all actives have a fitted effect of over 75% in size
# Target sequence (Q96KQ7 913-1193 limits assumed): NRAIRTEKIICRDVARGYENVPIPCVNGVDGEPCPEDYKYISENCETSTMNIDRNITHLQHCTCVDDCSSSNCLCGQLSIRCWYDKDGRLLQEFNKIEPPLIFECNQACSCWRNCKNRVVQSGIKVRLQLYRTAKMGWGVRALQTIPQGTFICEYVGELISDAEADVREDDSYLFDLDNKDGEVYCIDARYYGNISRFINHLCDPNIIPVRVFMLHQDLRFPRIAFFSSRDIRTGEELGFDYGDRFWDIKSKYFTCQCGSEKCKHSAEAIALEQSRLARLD
#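 Using a bead-based AlphaScreen, monomethylated H3K9 product from 2 h room-temperature reactions (G9a 20 nM, peptide 500 nM, SAM 20 uM) was detected with 0.5 ug/mL rabbit anti-H3K9me1 antibody.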
# JMJD2A Tudor: qHTS Assay for Inhibitors of JMJD2A-Tudor Domain; AlphaScreen JMJD2A-Tudor / H3K4me3 peptide binding; AID 504339, 2011; 4.4% of 390,000 active; Potency, µM (doses to about 114 µM), inactives show at the top dose activity change, negative = inhibition, actives largely listed as inhibitors; Lysine-specific demethylase 4A (Homo sapiens), O75164; further: on the % scale 0 is the no-effect control and ±100 the full control effect; nearly all actives have a fitted effect of over 50% in size
# Active calls of the source: *; ? = inconclusive; / = not tested or not shown; [ ] = dose if it differs, or a comment. The call rests on the fitted dose curve; in most records, active means well fitted curve in the direction sought with a large enough effect; inconclusive means small, poorly fitted or top-dose-only effect, or another doubt; inactive means no such curve, though single readings can be large; an effect the other way counts as inactive or inconclusive. Potency means the concentration at half of the fitted maximal effect.
SMILES,Sfp PPTase inh,HP1b binding inh,BAZ2B block,PLK1 PBD inh,G9a block,JMJD2A Tudor
Cc1ccc(NC2=NCC(=O)N2Cc2ccc3c(c2)OCO3)cc1,15%,20%,-29%,3%,50µM*,-16%
CSc1nnc(N2C(=O)C(O)=C(C(=O)c3ccco3)C2c2ccc(F)cc2)s1 (stereo not drawn),35µM*,39%,?,-18%,22µM*,-3%
O=c1[nH][nH]c2c1C(c1ccc(F)cc1)OC(CCc1ccccc1)C2 (stereo not drawn),/,/,/,11µM*,/,/
COc1cc2c(cc1CN1CCN(C(=O)c3cc(OC)c(OC)c(OC)c3)CC1)OCO2,-14%,-38%,56µM*,-1%,11µM*,25µM*
CO/N=C(\C(=O)N[C@@H]1C(=O)N2C(C(=O)O)=C(COC(N)=O)CS[C@@H]12)c1ccco1,-4%,/,/,/,13%[21.5 µM],/
COc1cc2ccc(=O)oc2c(OC)c1OC,1%,/,/,/,-25%[2.33 µM],/
Cc1ccc(C(=O)C2CCN(CC(=O)N3CCN(c4ccc(F)cc4)CC3)CC2)cc1,19%,4%,?,1%,6%[59 µM],-33%
Cc1ccc(SCC(=O)N2CCCC2)cc1,13%,12%,23%,-5%,29%,3%
COC(=O)c1ccc(C(/C=C/[C@@H](C)C(=O)N(C)Cc2ccccc2)NC(=O)OCc2ccccc2)cc1 (stereo partly drawn),10%,/,/,/,/,/
CC(C)Cc1nnc(NC(=O)Cc2cccs2)s1,-22%,-15%,40µM*,-20%,45µM*,?
O=C(NC(=S)Nc1nc2c(s1)CCCC2)c1ccc(C(=O)c2ccccc2)cc1,-11%,-12%,-10%,-4%,-39%[59 µM],-26%
CCCC(=O)N(Cc1cc(=O)[nH]c2ccccc12)c1ccccc1C,-13%,1%,0%,5%,35µM*,?
Cc1ccc(-c2csc(NCCn3c(C(F)(F)F)nc4ccccc43)n2)cc1,7%,3%,-31%,-1%,?,-17%
O=C(O)c1cc(N/N=C/c2cccs2)ccc1Cl,2%,/,?,/,?,/
CN1C/C(=C/c2ccsc2)C(=O)/C(=C/c2ccsc2)C1,-14%,-10%,?,-3%,?,?
CCn1nnc2cc(C(=O)Nc3ccc(C)cc3Br)ccc21,/,37%,-2%,/,?,2%
Cc1occc1-c1nnc(SCC(=O)N2CCCCC2)n1C,/,17%,-5%,-3%,-7%,-8%
CC(C(=O)Nc1cccc([N+](=O)[O-])c1)[n+]1ccccc1 (stereo not drawn),20µM*,27%,?,-2%,/,-15%
Cc1ccc(-n2nc(C)c3c(C(=O)Nc4ccc(Br)c(C)c4)cc(C)nc32)cc1,/,68%,17%[57.1 µM],/,6%[59 µM],10%
Cc1nn(C)c(C)c1NC(=S)Nc1ccc(S(=O)(=O)Nc2ncccn2)cc1,-19%,12%,-15%,-8%,71µM*,-6%
CC1(C)CC[C@]2(C(=O)n3ccnc3)CC[C@]3(C)[C@H](C(=O)C=C4[C@@]5(C)C=C(C#N)C(=O)C(C)(C)[C@@H]5CC[C@]43C)[C@@H]2C1,/,7%,/,1.7µM*,/,?
O=C(Cc1ccc(F)cc1)N/N=C/c1ccccn1,56µM*,37%,?,-1%,4µM*,5%
O=C(O)c1cc(S(=O)(=O)N2CCN(C(c3ccccc3)c3ccccc3)CC2)ccc1Cl,-22%,25%,-32%,-5%,?,?
COc1ccc(OCC(O)CN2CCN(c3ccccc3)CC2)cc1 (stereo not drawn),3%,22%,-12%,5%,29%[0.501 µM],?
CCOC(=O)C1CCN(C(=O)c2[nH]c3ccc(OC)cc3c2C)CC1,7%,9%,-3%,5%,-4%,-5%
SMILES,Sfp PPTase inh,HP1b binding inh,BAZ2B block,PLK1 PBD inh,G9a block,JMJD2A Tudor
COc1ccc(-n2ncc3c(NCc4ccccn4)ncnc32)cc1,-24%,11%,?,-4%,-27%[59 µM],14µM*
O=C(O)C1CCC(=O)N1C(=O)OCc1ccccc1 (stereo not drawn),11%,38%,18%,-8%,71µM*,-1%
CC1=NN(c2ccc(Cl)cc2)C(=O)C1C(c1cccc(O)c1)c1c(C)[nH]n(-c2ccc(Cl)cc2)c1=O (stereo not drawn),11%,?,45µM*,5.3µM*,?,56µM*
O=C(CSc1cccc2cccnc12)NCc1ccco1,79µM*,27%,4%,-4%,/,-19%
CCOC(=O)C(NC(=O)CCl)(Nc1sc(C)c(CC)c1C#N)C(F)(F)F (stereo not drawn),-8%,43%,-6%,-19%,25µM*,-12%
CC(C)(C)NC(=S)Nc1ccc(Br)cc1,-10%,32%,2%,0%,/,-1%
Nc1c(S(=O)(=O)O)cc(Nc2ccc(Nc3nc(Cl)nc(Nc4ccc(S(=O)(=O)O)cc4)n3)c(S(=O)(=O)O)c2)c2c1C(=O)c1ccccc1C2=O,/,/,/,/,1µM*,/
C/C(=N/Nc1ccc(C)cc1)C1(C)N(O)C(C)(C)C(c2ccco2)=[N+]1[O-] (stereo not drawn),-14%,10%,?,-19%,7.1µM*,-34%
Cc1ccccc1/C=N/Nc1ccc(Cl)nn1,2%,43%,-27%,-12%,10µM*,-13%
O=C(CSc1nc2ccccc2[nH]1)c1ccccc1F,1%,12%,2%,-10%,-6%,-7%
O=C(NCc1ccccc1)c1ccc2c(=O)n(CCCN3CCCC3=O)c(=S)[nH]c2c1,1%,32%,-11%,-5%,45µM*,-17%
COc1ccc(COC[B-](F)(F)F)cc1,/,/,/,5%,/,/
CCN(CC)c1ccc2c(c1)oc(=O)c1c(Cl)cc(=O)oc12,-7%,35%,10%,-7%,30%[12.7 µM],17%
CCn1c(SCC(=O)c2ccccc2)nnc1-c1cccc(Cl)c1,/,23%,-9%,/,-28%[59 µM],-7%
Cc1c(-c2ccccc2)n(O)c(-c2ccc(N(C)C)cc2)[n+]1[O-],/,/,/,-9%,/,/
N[C@H](Cc1cnc[nH]1)C(=O)O,-5%,/,/,/,24%[59 µM],/
C[C@@H]1CN([C@@H](C)CO)C(=O)Cc2cc(NS(=O)(=O)c3cn(C)cn3)ccc2O[C@@H]1CN(C)C(=O)Nc1ccccc1,/,36%,/,-21%,/,-4%
CC/C(=N\Nc1ccnc2cc(Cl)ccc12)c1ccc(O)cc1,4%,-34%,?,-12%,28µM*,?
O=C1Nc2ccccc2/C1=C/c1cccnc1,4%,-3%,-15%,27µM*,-47%,-28%
CC(=O)NC(c1ccccc1)c1nc(-c2cncnc2)cs1 (stereo not drawn),/,/,/,-10%,/,/
O=C(Nc1cccc(F)c1)C1CC(=O)N(c2ccc(Br)cc2)C1 (stereo not drawn),6%,8%,-1%,30µM*,-38%,-19%[11.4 µM]
